Data from the supplement of paper PMC3334620.
The full ranking holds about 33,000 sequences; the median of “E-score (-0.5 to 0.5)” is about -0.04, and the highest 2% start at about 0.36. Only a selection was taken, and the highest values are over-represented in it overall.

Target: T1, Hmlalpha2 (UniProt P0CY09)
T1 sequence: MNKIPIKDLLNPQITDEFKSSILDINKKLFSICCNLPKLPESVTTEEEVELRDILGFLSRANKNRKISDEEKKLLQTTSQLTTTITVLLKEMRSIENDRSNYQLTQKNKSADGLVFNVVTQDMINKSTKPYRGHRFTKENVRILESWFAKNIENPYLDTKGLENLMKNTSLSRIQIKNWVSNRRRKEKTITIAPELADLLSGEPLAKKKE
Test: PBM E-score (8-mer binding enrichment) (E-score (-0.5 to 0.5)); higher = stronger / more preferred TF binding
Settings: protein concentration: 200 nM; construct: GST-full length
Protocol: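 Universal 'all 10-mer' protein binding microarrays (Agilent AMADID 015681) probed with GST-tagged S. cerevisiae TFs (full-length or DBD) made by in vitro transcription/translation (PURExpress), about 100-200 nM. Bound TF was detected with fluorescent anti-GST. Each ungapped 8-mer (which stands for itself and its reverse complement) is scored by the PBM enrichment score (E-score), a modified Wilcoxon-Mann-Whitney statistic from -0.5 to +0.5, computed with the Universal PBM Analysis Suite. Scale: above 0.35 generally sequence-specific binding.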

Point of comparison: AATACATT, “PBM E-score” value 0.329. Against it:
- AGCAAGTC — lower, -0.0673
- CCCTATCG — lower, -0.272
- AGGAAACC — lower, -0.0996
- TCCCAGGA — lower, -0.361
- CATTAGAG — lower, -0.127
- AGATTTGC — lower, -0.0168
- CGAGGGTA — lower, -0.233
- GCCTGCCA — lower, -0.0217
- CCATGACG — lower, -0.105
- GCATGACC — lower, -0.191
- ACATGACC — higher, 0.38
- ACATGACG — higher, 0.379
- ACATGACA — higher, 0.412
- CCATGACA — lower, 0.0453
- GCATGACA — lower, 0.188
- ACATGACT — lower, 0.307
- CCATGACC — lower, -0.348
- GCTTCAAC — lower, 0.0375
- CTTGATCC — lower, -0.142
- AAAATCGT — lower, 0.0614
- AGATGGAT — lower, -0.265
- GTGTCTCA — lower, -0.0554
- GCCTAGAA — lower, -0.187
- CGAGAAAG — lower, -0.0529
- AGCCCTGA — lower, -0.0785
- CCCGTGGA — lower, -0.176
- ACCGTGTC — lower, 0.264
- CCCGTGTA — higher, 0.451
- GCCGTGCA — lower, 0.0721
- ACCGTGTA — higher, 0.473
- GCCGTGAA — lower, -0.197
- CCCGTGTC — lower, 0.168
- GCCGTGTA — higher, 0.432
- ACCGTGTG — lower, 0.113
- AGCAAACG — lower, -0.0759
- AAGTGCCG — lower, 0.00934
- ACCGACTG — lower, -0.317
- GTTGTTGA — lower, 0.259
- TTCTGAAA — lower, 0.0341
- CTTTCTGA — lower, 0.0509
- CCATTACC — lower, -0.0103
- ACATTACG — higher, 0.336
- TCATTAAA — lower, 0.263
- ACATTACT — lower, 0.303
- TCATTACA — higher, 0.439
- GCATTAGA — lower, 0.0569
- CCATTACA — higher, 0.435
- GCATTACC — lower, 8e-05
- TCATTAGA — lower, 0.0985
- GCATTACA — higher, 0.428
- CCATTACG — lower, 0.13
- ACATTACA — higher, 0.449
- GTACGAAC — lower, 0.152
- GGGAGAGA — lower, -0.33
- ACGGGTTG — lower, -0.15
- CCTCAGCG — lower, -0.255
- CCCAGAAA — lower, -0.0348
- GTTGCGAA — lower, 0.0227
- ACGTCCTC — lower, -0.162
- CACGGCTC — lower, -0.0568
- CGTGTCGC — lower, 0.214
- ATGCCCTG — lower, -0.0289
- CCGGCGGA — lower, -0.234
- GACATGTC — lower, 0.327
- GACATTTA — lower, 0.191
- GACATGTA — higher, 0.423
- TAAATGTA — higher, 0.38
- CACATGTA — higher, 0.416
- CAAATGTA — higher, 0.35
- TACAGGTA — lower, 0.135
- TACATCTA — lower, 0.263
- CACATGTC — lower, 0.22
- GAAATGTA — lower, 0.0891
- TACATGTA — higher, 0.479
- AATTGACA — lower, 0.275
- AGTCTAGG — lower, -0.15
- CGCTCTCA — lower, -0.165
- CAGTCCCG — lower, -0.196
- ACGCCGAG — lower, -0.0454
- ATGTGCTA — lower, 0.0958
- CGAAGAAG — lower, -0.0393
- ATGTTGAC — higher, 0.356
- ATGTTGAG — higher, 0.33
- GTGTTGAA — higher, 0.398
- ATGTTGAA — higher, 0.395
- GTGTTGGA — lower, 0.224
- CTGTTGAA — lower, 0.259
- GAGCTATA — lower, -0.0673
- GGTGCTCA — lower, -0.179
- CCCACGAA — lower, -0.102
- GGCAGCCC — lower, -0.418
- ATTCACAA — lower, 0.232
- GATACATA — lower, 0.32
- AATACAAC — lower, 0.315
- GATACATC — lower, 0.169
- AATACATC — higher, 0.368
- TATACAAA — lower, 0.265
- AATACAAG — higher, 0.386
- AATACAGC — lower, 0.0849
- TATACATA — higher, 0.445
- AATACAGG — lower, 0.2
- AATACATG — higher, 0.482
- AATACAAT — lower, 0.249
- GAATGGTA — lower, 0.232
- GGTGGGGA — lower, -0.0925
- GGCTTATA — lower, -0.0133
- AGTGTTGC — lower, 0.169
- CGTAAGTC — lower, 0.0646
- CCTAAGAG — lower, -0.136
- AAGCCAAC — lower, 0.00741
- CATACCCG — lower, -0.117
- CATACATC — lower, 0.253
- AATACAAA — higher, 0.363
- CATACATA — the same, 0.329
- AATACATA — higher, 0.444
- CATACATG — higher, 0.382
- AATACAGA — lower, 0.204
- CACACCGC — lower, -0.0386
- GATTTACA — higher, 0.429
- GATTTACC — lower, 0.18
- AATTTACA — higher, 0.431
- AATTTACT — lower, 0.296
- TATTTAGA — lower, 0.28
- TATTTACA — higher, 0.463
- CATTTACC — lower, 0.144
- TATTTAAA — lower, 0.207
- GATTTAGA — lower, -0.00065
- CATTTACG — lower, 0.303
- CATTTACA — higher, 0.442
- AATTTACC — lower, 0.12
- CCGGTGCC — lower, -0.378
- AGGAAGAC — lower, -0.0908
- CACTCGCA — lower, 0.0187
- GACGCGGA — lower, 0.0365
- TAAACGGA — lower, 0.0215
- AGAGAGCA — lower, -0.234
- AAGACACG — higher, 0.373
- CAGACACG — lower, 0.0667
- GTGACACA — lower, 0.142
- ATGACACA — lower, 0.302
- AAGACACA — lower, 0.183
- ATGACACG — higher, 0.404
- TCACAGCA — lower, 0.0289
- ACCGCTGG — lower, -0.228
- CCGATGTA — lower, 0.155
- GTGATGTA — higher, 0.382
- ACGATGTA — higher, 0.376
- ACGATGTC — lower, 0.0103
- ATGATGTA — higher, 0.358
- GGGATGTA — lower, 0.328
- GCGATGTA — higher, 0.366
- GCGATGAA — lower, 0.0458
- CTGATGTA — lower, 0.233
- AACTGTTG — lower, -0.104
- AAGCCCTA — lower, 0.0656
- CCACGGTC — lower, -0.326
- ACACGGTG — higher, 0.392
- CCACGGTA — lower, -0.0423
- ACACGGAA — higher, 0.376
- ACACGGTC — higher, 0.397
- GCACGGTA — lower, -0.0709
- ACACGGTA — higher, 0.366
- ATACGGTC — lower, -0.0524
- ACACGGAG — lower, 0.315
- AAACGGTG — lower, 0.0442
- ATACGGTG — lower, -0.0688
- ACACGGAT — higher, 0.36
- ATTAAGTC — lower, 0.189
- ACCTATGC — lower, -0.0222
- TCTGCGCA — lower, -0.00074
- CAGGGCCG — lower, -0.121
